# PubChem BioAssay (EPA / NIEHS)
# Inconclusive results are not listed. Some compounds were tested as several samples or in several runs, with calls that do not always agree. The source made the active and inactive calls. Rule for the calls, unless noted: active = hit-call score of the fitted dose curve at least 0.9, where 1 is the maximum; inconclusive = response in the unintended direction; inactive = score below 0.9.
# Key:
# [1] = target: Peroxisome proliferator-activated receptor gamma (Homo sapiens) (UniProt P37231); experiment: NVS_NR_hPPARg: NovaScreen (NVS) Nuclear Receptor Binding Assay for human Peroxisome Proliferator-activated Receptor gamma (PPARg) (AID 2283370)
# Method in brief: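 Cell-free binding to extracted PPARg protein, read by fluorescence polarization 2 h after dosing; loss of signal relative to DMSO baseline marks displacement. Primary screen in duplicate at 25 uM, actives retested in concentration series.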
# [2] = target: human Phosphodiesterase 10 (PDE10), PDE10A (gene 10846) (UniProt Q9Y233); experiment: NVS_ENZ_hPDE10: NovaScreen (NVS) Enzymatic Assay for human Phosphodiesterase 10 (PDE10) (AID 2283195)
# Method in brief: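 Fluorescence/mobility-shift readout of PDE10A enzyme activity, taken 1 h post-dosing. Primary screen in duplicate at 25 uM; actives (e.g. ≥30% inhibition) retested as singleton concentration-response, top concentration 50 uM.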
# [3] = CCTE_Deisenroth_AIME_384WELL_CTox_Inactive: Cytotoxicity Assessment (CTOX) in CCTE's 384-well Estrogen Receptor Transactivation Assay without AIME metabolic competence (metabolism negative), Deisenroth Lab (AID 2284039);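 note: cell viability via live-cell protease substrate cleaved to fluorescent probe; cells exposed 24 h to medium preincubated 2 h with alginate-water beads without S9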
# Method in brief: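 VM7Luc4E2 human breast cells received conditioned medium from a 2 h incubation of chemical with alginate-water microspheres (no S9), then were exposed 24 h. Viability was read as protease-substrate cleavage to a fluorescent probe; loss of signal was fitted bidirectionally over 0.002–200 uM.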
# [4] = target: human Peripheral-type Benzodiazepine Receptor (PBR), TSPO (gene 706) (UniProt P30536); experiment: NVS_MP_hPBR: NovaScreen (NVS) Membrane Protein Assay for human Peripheral-type Benzodiazepine Receptor (PBR) (AID 2283331);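 note: hits reduce radioligand binding relative to DMSO baseline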
# Method in brief: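 Human colonic cell membranes were incubated with test chemical for 1 hour; radioligand binding was measured by filter-based scintillation counting. Primary screen ran in duplicate at 25 uM, with actives followed in concentration series; loss of signal versus DMSO baseline.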
# [5] = CCTE_Padilla_ZF_Score.General: CCTE's 144 Hour Post-fertilization zebrafish Assay Score for General Malformation, Padilla Lab (AID 2284411; active = hit-call score of the fitted dose curve at least 0.9, where 1 is the maximum; inactive = score below 0.9)
# Method in brief: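 Wild-type zebrafish embryos were plated singly at 6-8 hpf in 10% Hanks' and exposed in sealed wells at 26C until rinsed on 5 dpf. At 6 dpf two blinded assessors scored mortality, hatching and malformations by stereomicroscopy; gain-of-signal versus DMSO.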
# [6] = target: Retinoic acid receptor alpha (Homo sapiens) (UniProt P10276); experiment: ATG_RARa_TRANS: Attagene TRANS-FACTORIAL HepG2 Assay for human Retinoic Acid Receptor alpha (RARa) (AID 2283005)
# Method in brief: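 HepG2 cells transiently transfected with multiple reporter units expressing chimeric RARα-GAL4 fusion, with GAL4-UAS-driven reporters. After 24 h compound exposure, reporter mRNA induction quantified by RT-PCR and capillary electrophoresis with fluorescent labeling; gain-of-signal fitted relative to DMSO control.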
# [7] = target: rat Thyrotropin Releasing Hormone Receptor (TRH), Trhr (gene 25570) (UniProt Q01717); experiment: NVS_GPCR_rTRH: NovaScreen (NVS) G Protein-Coupled Receptor Assay for rat Thyrotropin Releasing Hormone Receptor (TRH) (AID 2283329);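 note: hit means lower bound tracer signal versus DMSO baseline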
# Method in brief: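 Cell-free radioligand binding on rat forebrain membranes; bound tracer measured by filter-based scintillation counting 4 hours after dosing. Loss of signal versus DMSO baseline indicates displacement; primary screen at 25 uM in duplicate, actives then run in concentration series.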
# [8] = CEETOX_H295R_OHPREG: CeeTox H295R High-throughput Steroidogenesis Assay for OH-Pregnenolone (OHPREG) (AID 2283434; active = hit-call score of the fitted dose curve at least 0.9, where 1 is the maximum; inactive = score below 0.9); details: actives raise or lower the signal
# Method in brief: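 Human adrenal H295R cells were prestimulated 48 h with 10 uM forskolin, then exposed 48 h to chemical in 0.1% DMSO. Medium 17alpha-hydroxypregnenolone was quantified by HPLC-MS/MS after MTBE extraction; bidirectional fitting versus DMSO baseline.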
# [9] = CEETOX_H295R_OHPROG: CeeTox H295R High-throughput Steroidogenesis Assay for OH-Progesterone (OHPROG) (AID 2283435; active = hit-call score of the fitted dose curve at least 0.9, where 1 is the maximum; inactive = score below 0.9); details: actives raise or lower the signal
# Method in brief: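 H295R human adrenal cells were prestimulated 48 h with 10 uM forskolin, then exposed 48 h to test chemical (0.1% DMSO final). 17alpha-hydroxyprogesterone in medium was measured by HPLC-MS/MS after MTBE extraction; bidirectional fitting vs DMSO.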
# [10] = CEETOX_H295R_11DCORT: CeeTox H295R High-throughput Steroidogenesis Assay for 11-Deoxycortisol (11DCORT) (AID 2283432; active = hit-call score of the fitted dose curve at least 0.9, where 1 is the maximum; inactive = score below 0.9); details: actives raise or lower the signal
# Method in brief: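 H295R cells; 10 uM forskolin prestim 48 h; compound in 0.1% DMSO 48 h; media extracted with MTBE; 11-deoxycortisol by LC-MS/MS, 7-point standard curve; gain/loss vs DMSO baseline; viability by MTT in same wells.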
# [11] = CEETOX_H295R_CORTIC: CeeTox H295R High-throughput Steroidogenesis Assay for Corticosterone (CORTIC) (AID 2283437; active = hit-call score of the fitted dose curve at least 0.9, where 1 is the maximum; inactive = score below 0.9;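 note: corticosterone secreted into medium quantified by mass spectrometry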); details: actives raise or lower the signal
# Method in brief: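 H295R cells were prestimulated 48 h with 10 uM forskolin, then exposed 48 h to test chemical in 0.1% DMSO. Medium corticosterone was MTBE-extracted and quantified by HPLC-MS/MS; bidirectional fit versus DMSO baseline.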
# [12] = CEETOX_H295R_CORTISOL: CeeTox H295R High-throughput Steroidogenesis Assay for Cortisol (AID 2283438; active = hit-call score of the fitted dose curve at least 0.9, where 1 is the maximum; inactive = score below 0.9;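 note: cortisol secreted into medium quantified by LC-MS/MS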); details: actives raise or lower the signal
# Method in brief: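 H295R human adrenal cells were prestimulated 48 h with 10 uM forskolin, then exposed 48 h to test chemical (0.1% DMSO final). Medium cortisol was quantified by HPLC-MS/MS after MTBE extraction; bidirectional fitting relative to DMSO baseline.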
# [13] = CEETOX_H295R_DOC: CeeTox H295R High-throughput Steroidogenesis Assay for DOC (AID 2283439; active = hit-call score of the fitted dose curve at least 0.9, where 1 is the maximum; inactive = score below 0.9); details: actives raise or lower the signal
# Method in brief: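 H295R adrenal cells prestimulated 48 h with 10 uM forskolin, then exposed 48 h to test chemical (0.1% DMSO final). Medium 11-deoxycorticosterone extracted with MTBE, quantified by HPLC-MS/MS; bidirectional fit versus DMSO baseline; MTT viability in same wells.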
# [14] = target: human Dopamine Transporter (DAT), SLC6A3 (gene 6531) (UniProt Q01959); experiment: NVS_TR_hDAT: NovaScreen (NVS) Transporter Assay for human Dopamine Transporter (DAT) (AID 2283374);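 note: activity means loss of bound radioligand signal relative to DMSO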
# Method in brief: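 Cell-free radioligand binding to extracted human DAT protein, read 1 h after dosing by filter-based scintillation counting. Loss of specific binding scored against DMSO baseline; primary screen in duplicate at 25 uM, actives then run in concentration series.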
# [15] = CCTE_Deisenroth_AIME_384WELL_CTox_Active: Cytotoxicity Assessment (CTOX) in CCTE's 384-well Estrogen Receptor Transactivation Assay with AIME metabolic competence (metabolism positive), Deisenroth Lab (AID 2284037);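 note: chemicals first conditioned 2 h by alginate-bound induced rat liver S9 before cells; activity means signal loss indicating cell death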
# Method in brief: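 VM7Luc4E2 breast cells received medium pre-incubated 2 h with chemical over alginate microspheres holding induced male Sprague Dawley rat liver S9; viability read 24 h later by protease-substrate fluorescence. Loss of signal, bidirectional fit, 0.002–200 uM.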
# human Phosphodiesterase 10 (PDE10), PDE10A (gene 10846), sequence (Q9Y233 whole entry, looked up): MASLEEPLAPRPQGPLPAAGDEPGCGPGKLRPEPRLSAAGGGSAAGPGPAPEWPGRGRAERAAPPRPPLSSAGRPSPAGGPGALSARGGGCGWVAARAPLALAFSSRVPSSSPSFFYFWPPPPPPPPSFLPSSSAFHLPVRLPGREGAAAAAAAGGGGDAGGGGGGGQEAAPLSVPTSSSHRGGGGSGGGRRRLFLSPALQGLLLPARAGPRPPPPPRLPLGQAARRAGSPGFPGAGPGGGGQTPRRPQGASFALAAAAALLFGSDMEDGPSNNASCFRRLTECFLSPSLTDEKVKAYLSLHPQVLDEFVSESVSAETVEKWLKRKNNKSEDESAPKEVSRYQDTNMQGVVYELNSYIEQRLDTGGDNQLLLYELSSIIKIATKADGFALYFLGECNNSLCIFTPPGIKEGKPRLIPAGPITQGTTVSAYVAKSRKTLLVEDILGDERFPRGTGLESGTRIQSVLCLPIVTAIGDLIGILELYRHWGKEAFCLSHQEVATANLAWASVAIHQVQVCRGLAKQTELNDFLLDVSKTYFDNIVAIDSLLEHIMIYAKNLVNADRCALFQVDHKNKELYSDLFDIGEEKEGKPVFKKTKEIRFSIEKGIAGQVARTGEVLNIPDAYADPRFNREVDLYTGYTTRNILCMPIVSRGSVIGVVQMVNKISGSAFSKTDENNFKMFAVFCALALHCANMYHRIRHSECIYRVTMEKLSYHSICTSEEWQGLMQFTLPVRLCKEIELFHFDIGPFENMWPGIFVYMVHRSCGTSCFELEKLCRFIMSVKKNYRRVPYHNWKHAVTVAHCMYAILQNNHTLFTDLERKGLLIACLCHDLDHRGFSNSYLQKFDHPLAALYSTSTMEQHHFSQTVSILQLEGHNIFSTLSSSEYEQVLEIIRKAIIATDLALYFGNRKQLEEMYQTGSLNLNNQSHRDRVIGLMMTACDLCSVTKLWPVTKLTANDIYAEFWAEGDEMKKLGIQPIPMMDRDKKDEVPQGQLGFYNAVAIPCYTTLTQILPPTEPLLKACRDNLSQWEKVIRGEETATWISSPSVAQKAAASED
# human Peripheral-type Benzodiazepine Receptor (PBR), TSPO (gene 706), sequence (P30536 whole entry, looked up): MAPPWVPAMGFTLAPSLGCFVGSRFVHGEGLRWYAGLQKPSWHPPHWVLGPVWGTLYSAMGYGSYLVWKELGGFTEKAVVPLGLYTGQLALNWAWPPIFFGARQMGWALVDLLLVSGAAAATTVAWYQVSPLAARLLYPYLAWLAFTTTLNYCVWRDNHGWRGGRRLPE
# human Dopamine Transporter (DAT), SLC6A3 (gene 6531), sequence (Q01959 whole entry, looked up): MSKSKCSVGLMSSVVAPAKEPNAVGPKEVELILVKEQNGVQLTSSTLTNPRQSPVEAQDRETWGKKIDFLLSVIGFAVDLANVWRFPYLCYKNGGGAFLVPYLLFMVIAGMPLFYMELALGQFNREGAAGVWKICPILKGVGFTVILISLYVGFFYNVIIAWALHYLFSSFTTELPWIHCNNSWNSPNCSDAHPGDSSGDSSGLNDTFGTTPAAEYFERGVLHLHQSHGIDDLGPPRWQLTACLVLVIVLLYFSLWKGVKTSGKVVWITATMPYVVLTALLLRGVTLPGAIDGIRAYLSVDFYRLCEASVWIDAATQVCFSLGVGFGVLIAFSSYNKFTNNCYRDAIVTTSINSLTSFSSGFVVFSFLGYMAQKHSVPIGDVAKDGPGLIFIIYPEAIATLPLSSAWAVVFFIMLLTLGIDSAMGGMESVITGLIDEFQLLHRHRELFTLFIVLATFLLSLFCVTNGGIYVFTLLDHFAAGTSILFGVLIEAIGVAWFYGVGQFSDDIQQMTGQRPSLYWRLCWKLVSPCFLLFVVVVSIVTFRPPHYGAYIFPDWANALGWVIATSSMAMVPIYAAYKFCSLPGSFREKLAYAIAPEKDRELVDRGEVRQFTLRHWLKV
# Retinoic acid receptor alpha (Homo sapiens), sequence (P10276 whole entry, looked up, the tested form may be a part): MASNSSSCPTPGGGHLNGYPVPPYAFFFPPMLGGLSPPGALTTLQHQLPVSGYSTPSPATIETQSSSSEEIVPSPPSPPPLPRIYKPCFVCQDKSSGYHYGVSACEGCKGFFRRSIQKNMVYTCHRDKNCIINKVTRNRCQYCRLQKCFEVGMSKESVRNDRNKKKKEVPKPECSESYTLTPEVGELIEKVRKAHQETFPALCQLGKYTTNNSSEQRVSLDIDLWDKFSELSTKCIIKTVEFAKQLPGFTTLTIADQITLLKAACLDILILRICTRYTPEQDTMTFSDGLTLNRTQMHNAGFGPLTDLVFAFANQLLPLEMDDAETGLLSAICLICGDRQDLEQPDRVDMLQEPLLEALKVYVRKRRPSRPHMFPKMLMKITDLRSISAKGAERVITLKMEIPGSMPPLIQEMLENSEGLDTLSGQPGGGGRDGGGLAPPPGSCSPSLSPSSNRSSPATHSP
# rat Thyrotropin Releasing Hormone Receptor (TRH), Trhr (gene 25570), sequence (Q01717 whole entry, looked up): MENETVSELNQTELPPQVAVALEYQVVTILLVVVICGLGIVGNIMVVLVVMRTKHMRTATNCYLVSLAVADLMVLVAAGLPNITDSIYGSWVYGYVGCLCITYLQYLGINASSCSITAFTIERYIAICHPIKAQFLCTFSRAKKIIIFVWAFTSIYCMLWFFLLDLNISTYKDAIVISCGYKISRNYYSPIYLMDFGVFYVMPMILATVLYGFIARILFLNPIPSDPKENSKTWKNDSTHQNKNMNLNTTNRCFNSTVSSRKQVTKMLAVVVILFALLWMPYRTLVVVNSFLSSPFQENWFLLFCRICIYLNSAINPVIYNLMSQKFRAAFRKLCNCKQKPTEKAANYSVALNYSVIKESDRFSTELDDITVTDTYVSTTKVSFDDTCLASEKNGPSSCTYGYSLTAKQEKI
# Peroxisome proliferator-activated receptor gamma (Homo sapiens), sequence (P37231 whole entry, looked up): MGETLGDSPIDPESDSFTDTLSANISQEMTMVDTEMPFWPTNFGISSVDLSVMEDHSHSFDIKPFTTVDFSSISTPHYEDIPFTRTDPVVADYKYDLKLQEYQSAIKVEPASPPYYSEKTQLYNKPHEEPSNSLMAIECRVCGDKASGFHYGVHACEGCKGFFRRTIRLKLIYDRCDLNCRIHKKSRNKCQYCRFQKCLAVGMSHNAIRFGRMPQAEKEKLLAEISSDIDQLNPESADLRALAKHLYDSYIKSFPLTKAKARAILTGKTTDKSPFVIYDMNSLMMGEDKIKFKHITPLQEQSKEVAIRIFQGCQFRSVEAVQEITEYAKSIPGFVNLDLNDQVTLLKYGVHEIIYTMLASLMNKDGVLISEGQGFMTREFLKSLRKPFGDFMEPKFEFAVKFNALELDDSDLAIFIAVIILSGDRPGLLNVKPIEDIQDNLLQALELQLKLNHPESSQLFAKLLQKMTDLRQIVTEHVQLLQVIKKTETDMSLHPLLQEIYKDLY
smiles,measurement,setting,value
c1ccc(P(c2ccccc2)c2ccccc2)cc1,AC50,[1],14.9 µM (active)
N#CCCCCC#N,outcome,[2],inactive
same,outcome,[3],inactive
CC(C)COP(=O)(OCC(C)C)OCC(C)C,AC50,[4],25 µM (active)
same,outcome,[5],inactive
CCOP(=O)(OCC)OCC,outcome,[6],inactive
Nc1ccccc1C(=O)OCCc1ccccc1,outcome,[6],inactive
N#CCCCl,outcome,[6],inactive
CC(=O)c1cc2c(cc1C)C(C)(C)C(C)CC2(C)C (centres undefined),outcome,[7],inactive
same,outcome,[8],inactive
same,outcome,[9],inactive
Oc1cc(Cl)ccc1Cl,outcome,[10],inactive
same,outcome,[8],inactive
same,AC50,[9],25.8 µM (active)
same,outcome,[11],inactive
same,outcome,[12],inactive
same,outcome,[13],inactive
CC1(C)[C@H](C(=O)O[C@H](C#N)c2cccc(Oc3ccccc3)c2)[C@@H]1C=C(Br)Br,AC50,[4],10.1 µM (active)
same,outcome,[4],inactive
same,AC50,[14],7.41 µM (active)
CC(C)(c1cc(Cl)c(O)c(Cl)c1)c1cc(Cl)c(O)c(Cl)c1,outcome,[7],inactive
same,AC50,[1],1.54 µM (active)
same,outcome,[1],inactive
same,outcome,[14],inactive
same,AC50,[15],159 µM (active)
same,AC50,[3],153 µM (active)
C=CC(=O)OCC(CC)CCCC (centres undefined),outcome,[5],inactive
C[N+](C)=CCl,outcome,[6],inactive
CCCCCCCCCCCC#N,outcome,[2],inactive
CCOP(=O)(OCC)Oc1ccc([N+](=O)[O-])cc1,outcome,[4],inactive
same,outcome,[8],inactive
same,outcome,[9],inactive
C=CC(=O)OCCO,outcome,[7],inactive
same,outcome,[10],inactive
same,outcome,[8],inactive
same,outcome,[9],inactive
same,outcome,[11],inactive
same,outcome,[12],inactive
same,outcome,[13],inactive
Clc1ccc(-c2ccccc2)cc1,outcome,[2],inactive
same,outcome,[14],inactive
O=[N+]([O-])c1ccc(Cl)cc1,outcome,[2],inactive
same,outcome,[15],inactive
same,outcome,[3],inactive
